From ChEMBL document CHEMBL1961873, “Compounds: GSK PKIS; Assays: Nanosyn kinase panel” (2012) come the findings set out here.

Assay [1] concerns the target Calcium/calmodulin-dependent protein kinase type II subunit alpha (Homo sapiens) (UniProt Q9UQM7). As to conditions: at 1 µM.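 Also: reported value is a mean percent inhibition of CAMK2A.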
The target in assay [2] is Calcium/calmodulin-dependent protein kinase type II subunit delta (Homo sapiens) (UniProt Q13557). As to conditions: at 0.1 µM.
Assay [3] shares this target. As to conditions: at 1 µM.
Assay [4] concerns the target T1, Calcium/calmodulin-dependent protein kinase type IV (Homo sapiens) (UniProt Q16566).
T1 sequence (whole entry): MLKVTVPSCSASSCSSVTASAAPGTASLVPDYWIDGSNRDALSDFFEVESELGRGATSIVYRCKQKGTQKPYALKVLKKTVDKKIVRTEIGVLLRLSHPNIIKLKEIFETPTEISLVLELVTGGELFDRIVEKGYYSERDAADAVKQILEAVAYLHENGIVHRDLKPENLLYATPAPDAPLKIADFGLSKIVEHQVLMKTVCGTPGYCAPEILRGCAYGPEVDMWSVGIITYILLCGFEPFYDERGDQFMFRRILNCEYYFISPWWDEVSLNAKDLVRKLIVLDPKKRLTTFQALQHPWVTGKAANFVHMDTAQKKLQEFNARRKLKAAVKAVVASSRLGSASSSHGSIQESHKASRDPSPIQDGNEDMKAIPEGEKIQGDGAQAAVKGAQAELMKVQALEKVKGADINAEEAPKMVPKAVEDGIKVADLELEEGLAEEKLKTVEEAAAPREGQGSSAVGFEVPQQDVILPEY
As to conditions: at 0.1 µM.

Assay [5] deals with T1, Calcium/calmodulin-dependent protein kinase type IV (Homo sapiens). The note with it: at 1 µM.
For assay [6], the target named is T2, Serine/threonine-protein kinase Chk1 (Homo sapiens) (UniProt O14757).
T2 sequence (whole entry): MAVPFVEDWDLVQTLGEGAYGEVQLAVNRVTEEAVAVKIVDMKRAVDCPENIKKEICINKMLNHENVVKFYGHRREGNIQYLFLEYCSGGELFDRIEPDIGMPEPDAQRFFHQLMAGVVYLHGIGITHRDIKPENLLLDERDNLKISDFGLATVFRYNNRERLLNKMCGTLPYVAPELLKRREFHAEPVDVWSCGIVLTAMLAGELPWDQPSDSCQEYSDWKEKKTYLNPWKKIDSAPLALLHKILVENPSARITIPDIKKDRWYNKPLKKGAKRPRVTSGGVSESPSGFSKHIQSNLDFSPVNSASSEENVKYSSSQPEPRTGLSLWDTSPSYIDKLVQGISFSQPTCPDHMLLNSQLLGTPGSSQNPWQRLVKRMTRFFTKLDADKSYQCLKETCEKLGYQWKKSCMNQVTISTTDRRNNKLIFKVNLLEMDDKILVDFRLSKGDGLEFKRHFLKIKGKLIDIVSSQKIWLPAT
The note with it: at 0.1 µM.

The target of assay [7] is T2, Serine/threonine-protein kinase Chk1 (Homo sapiens). The note with it: at 1 µM.
Assay [8] addresses Serine/threonine-protein kinase Chk2 (Homo sapiens) (UniProt O96017). The note with it: at 0.1 µM.
The target is the same in assay [9]. The note with it: at 1 µM.
Assay [10] addresses Death-associated protein kinase 1 (Homo sapiens) (UniProt P53355). The note with it: at 0.1 µM.
Assay [11] has the same target. The note with it: at 1 µM.
For assay [12], the target named is T3, Serine/threonine-protein kinase DCLK2 (Homo sapiens) (UniProt Q8N568).
T3 sequence (whole entry): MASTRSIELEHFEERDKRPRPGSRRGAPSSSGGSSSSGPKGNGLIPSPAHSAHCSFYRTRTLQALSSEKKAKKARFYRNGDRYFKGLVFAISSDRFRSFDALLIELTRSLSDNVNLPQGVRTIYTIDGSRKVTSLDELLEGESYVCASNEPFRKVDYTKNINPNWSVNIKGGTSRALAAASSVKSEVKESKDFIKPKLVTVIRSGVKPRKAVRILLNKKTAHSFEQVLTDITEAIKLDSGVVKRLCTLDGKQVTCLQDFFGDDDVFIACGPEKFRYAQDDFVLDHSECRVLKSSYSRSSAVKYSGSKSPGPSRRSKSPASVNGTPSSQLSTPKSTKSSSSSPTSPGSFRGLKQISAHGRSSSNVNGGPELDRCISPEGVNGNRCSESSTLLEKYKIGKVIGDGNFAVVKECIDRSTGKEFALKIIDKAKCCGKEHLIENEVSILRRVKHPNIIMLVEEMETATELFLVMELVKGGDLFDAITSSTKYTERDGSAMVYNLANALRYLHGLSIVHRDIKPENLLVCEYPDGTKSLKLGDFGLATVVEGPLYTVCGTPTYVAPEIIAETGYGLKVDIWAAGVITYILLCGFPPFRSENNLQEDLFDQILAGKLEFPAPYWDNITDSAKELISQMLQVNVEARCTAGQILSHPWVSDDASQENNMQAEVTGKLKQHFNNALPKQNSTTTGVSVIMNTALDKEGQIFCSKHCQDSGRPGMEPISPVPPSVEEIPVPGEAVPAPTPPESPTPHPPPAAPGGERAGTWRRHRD
As to conditions: at 0.1 µM.

For assay [13], the target named is T3, Serine/threonine-protein kinase DCLK2 (Homo sapiens). As to conditions: at 1 µM.
For assay [14], the target named is MAP kinase-activated protein kinase 2 (Homo sapiens) (UniProt P49137). As to conditions: at 0.1 µM.
For assay [15] the target is unchanged. As to conditions: at 1 µM.
Assay [16] addresses MAP kinase-activated protein kinase 3 (Homo sapiens) (UniProt Q16644). The note with it: at 0.1 µM.
Assay [17] has the same target. As to conditions: at 1 µM.
In assay [18] the target is Serine/threonine-protein kinase MARK1 (Homo sapiens) (UniProt Q9P0L2). As to conditions: at 0.1 µM.
Assay [19] shares this target. The note with it: at 1 µM.
The target of assay [20] is MAP/microtubule affinity-regulating kinase 3 (Homo sapiens) (UniProt P27448). The note with it: at 0.1 µM.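 Also: mean percent inhibition of MARK3 kinase activity, measured within the GSK PKIS screening panel.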

Structures are written as SMILES.

Sequence of Calcium/calmodulin-dependent protein kinase type II subunit delta (Homo sapiens) (Q13557 whole entry): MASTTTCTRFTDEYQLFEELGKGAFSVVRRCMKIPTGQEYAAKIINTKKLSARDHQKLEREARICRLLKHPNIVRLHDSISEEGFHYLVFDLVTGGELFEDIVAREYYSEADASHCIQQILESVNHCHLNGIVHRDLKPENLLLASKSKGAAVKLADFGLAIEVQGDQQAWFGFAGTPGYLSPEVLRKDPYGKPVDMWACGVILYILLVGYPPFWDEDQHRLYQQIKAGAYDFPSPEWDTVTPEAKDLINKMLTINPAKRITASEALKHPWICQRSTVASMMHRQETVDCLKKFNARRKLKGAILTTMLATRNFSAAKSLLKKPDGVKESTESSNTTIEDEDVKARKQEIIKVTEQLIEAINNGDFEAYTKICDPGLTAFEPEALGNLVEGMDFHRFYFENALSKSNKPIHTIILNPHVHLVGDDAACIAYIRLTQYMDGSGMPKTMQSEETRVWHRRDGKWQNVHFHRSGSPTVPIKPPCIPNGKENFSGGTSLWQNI
Sequence of Serine/threonine-protein kinase MARK1 (Homo sapiens) (Q9P0L2 whole entry, looked up): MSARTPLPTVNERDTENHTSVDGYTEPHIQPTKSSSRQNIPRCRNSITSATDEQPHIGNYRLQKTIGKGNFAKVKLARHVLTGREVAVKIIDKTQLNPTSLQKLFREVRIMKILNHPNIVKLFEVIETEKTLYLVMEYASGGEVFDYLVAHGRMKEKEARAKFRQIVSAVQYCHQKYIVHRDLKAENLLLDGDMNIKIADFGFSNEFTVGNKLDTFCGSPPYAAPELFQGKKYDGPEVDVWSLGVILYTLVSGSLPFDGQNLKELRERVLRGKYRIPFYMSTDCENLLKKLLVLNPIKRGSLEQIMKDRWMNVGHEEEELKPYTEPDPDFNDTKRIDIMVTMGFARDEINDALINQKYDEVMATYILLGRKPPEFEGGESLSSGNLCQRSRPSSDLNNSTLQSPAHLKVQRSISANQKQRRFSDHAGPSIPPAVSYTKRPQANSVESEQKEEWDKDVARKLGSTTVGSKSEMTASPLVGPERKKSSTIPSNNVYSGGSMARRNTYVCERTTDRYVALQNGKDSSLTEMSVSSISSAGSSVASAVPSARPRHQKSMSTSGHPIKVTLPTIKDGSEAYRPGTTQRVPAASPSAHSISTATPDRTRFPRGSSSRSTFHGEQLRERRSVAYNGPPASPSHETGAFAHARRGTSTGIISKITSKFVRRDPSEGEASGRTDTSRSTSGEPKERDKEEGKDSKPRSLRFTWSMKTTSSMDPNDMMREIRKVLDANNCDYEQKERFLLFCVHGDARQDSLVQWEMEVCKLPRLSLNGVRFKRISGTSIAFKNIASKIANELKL
Sequence of Calcium/calmodulin-dependent protein kinase type II subunit alpha (Homo sapiens) (Q9UQM7 whole entry): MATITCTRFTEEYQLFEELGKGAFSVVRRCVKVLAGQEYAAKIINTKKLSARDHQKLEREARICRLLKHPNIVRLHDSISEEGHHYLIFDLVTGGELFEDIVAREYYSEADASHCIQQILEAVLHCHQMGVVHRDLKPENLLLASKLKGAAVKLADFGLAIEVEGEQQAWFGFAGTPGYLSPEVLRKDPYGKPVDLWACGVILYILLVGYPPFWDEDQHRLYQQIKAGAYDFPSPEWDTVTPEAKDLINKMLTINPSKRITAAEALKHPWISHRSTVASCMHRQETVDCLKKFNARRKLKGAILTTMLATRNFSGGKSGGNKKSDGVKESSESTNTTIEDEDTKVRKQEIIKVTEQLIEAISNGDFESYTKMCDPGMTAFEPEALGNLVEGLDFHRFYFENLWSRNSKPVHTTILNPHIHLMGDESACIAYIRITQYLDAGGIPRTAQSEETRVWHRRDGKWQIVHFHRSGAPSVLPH
Sequence of MAP/microtubule affinity-regulating kinase 3 (Homo sapiens) (P27448 whole entry, looked up): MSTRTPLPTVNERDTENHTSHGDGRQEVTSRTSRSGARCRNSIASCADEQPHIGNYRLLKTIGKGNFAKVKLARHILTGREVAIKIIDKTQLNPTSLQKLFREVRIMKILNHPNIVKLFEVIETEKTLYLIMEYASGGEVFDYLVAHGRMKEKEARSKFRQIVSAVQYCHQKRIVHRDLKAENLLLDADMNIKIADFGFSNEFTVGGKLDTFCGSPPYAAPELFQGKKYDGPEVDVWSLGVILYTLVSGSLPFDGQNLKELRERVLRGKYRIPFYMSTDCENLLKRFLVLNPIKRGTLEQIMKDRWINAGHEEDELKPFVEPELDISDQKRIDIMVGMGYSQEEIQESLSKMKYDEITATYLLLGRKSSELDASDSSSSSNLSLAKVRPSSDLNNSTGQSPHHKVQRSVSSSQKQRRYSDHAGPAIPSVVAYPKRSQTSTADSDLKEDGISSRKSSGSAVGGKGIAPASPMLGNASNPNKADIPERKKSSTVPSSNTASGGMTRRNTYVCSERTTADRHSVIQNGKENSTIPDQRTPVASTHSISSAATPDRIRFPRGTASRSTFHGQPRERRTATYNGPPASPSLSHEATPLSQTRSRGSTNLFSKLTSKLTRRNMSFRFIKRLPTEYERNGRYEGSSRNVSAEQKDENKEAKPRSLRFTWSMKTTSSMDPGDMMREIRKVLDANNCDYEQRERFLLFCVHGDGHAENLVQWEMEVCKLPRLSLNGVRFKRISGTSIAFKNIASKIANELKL
Sequence of MAP kinase-activated protein kinase 2 (Homo sapiens) (P49137 whole entry, looked up): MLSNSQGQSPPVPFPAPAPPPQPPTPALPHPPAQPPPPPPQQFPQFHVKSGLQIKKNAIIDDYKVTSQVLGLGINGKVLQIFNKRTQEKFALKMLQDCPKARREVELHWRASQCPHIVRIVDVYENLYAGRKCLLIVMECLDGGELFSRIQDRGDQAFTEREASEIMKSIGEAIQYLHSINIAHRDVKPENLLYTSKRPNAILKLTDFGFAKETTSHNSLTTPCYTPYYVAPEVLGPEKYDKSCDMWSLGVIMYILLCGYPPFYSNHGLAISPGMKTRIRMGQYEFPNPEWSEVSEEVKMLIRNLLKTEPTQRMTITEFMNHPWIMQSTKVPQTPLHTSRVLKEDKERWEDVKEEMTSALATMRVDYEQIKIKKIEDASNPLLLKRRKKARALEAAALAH
Sequence of Serine/threonine-protein kinase Chk2 (Homo sapiens) (O96017 whole entry): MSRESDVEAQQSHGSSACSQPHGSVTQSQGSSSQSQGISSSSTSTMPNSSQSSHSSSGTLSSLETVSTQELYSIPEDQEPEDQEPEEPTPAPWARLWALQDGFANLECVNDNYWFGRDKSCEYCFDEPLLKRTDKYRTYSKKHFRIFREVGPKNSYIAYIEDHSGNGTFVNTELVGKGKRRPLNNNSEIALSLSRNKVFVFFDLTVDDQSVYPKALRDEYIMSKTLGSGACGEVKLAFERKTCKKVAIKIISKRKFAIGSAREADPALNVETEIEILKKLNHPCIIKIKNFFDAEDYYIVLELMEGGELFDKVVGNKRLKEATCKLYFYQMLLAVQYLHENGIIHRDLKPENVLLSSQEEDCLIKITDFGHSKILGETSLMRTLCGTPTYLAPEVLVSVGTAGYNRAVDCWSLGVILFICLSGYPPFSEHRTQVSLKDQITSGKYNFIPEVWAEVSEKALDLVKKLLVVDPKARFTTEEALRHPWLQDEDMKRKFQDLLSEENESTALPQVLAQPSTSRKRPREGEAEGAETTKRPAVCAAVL
Sequence of MAP kinase-activated protein kinase 3 (Homo sapiens) (Q16644 whole entry, looked up): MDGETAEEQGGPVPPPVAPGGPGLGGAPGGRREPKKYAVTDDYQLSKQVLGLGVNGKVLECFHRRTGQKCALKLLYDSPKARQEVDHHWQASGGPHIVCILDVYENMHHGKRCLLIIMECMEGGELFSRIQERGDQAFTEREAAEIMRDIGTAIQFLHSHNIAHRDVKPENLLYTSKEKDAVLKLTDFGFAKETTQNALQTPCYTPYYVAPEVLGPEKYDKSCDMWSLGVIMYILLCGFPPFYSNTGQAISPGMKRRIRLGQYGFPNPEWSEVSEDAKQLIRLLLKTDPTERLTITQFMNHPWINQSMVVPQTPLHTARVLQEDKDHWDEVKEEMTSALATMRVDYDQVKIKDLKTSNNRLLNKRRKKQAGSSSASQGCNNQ

As for `NS(=O)(=O)c1ccc(NC=C2C(=O)Nc3ccc4ncsc4c32)cc1`, the inhibition (usually the drop in the measured response relative to a control, in per cent) in [1] was determined as 13.7%; in assay [2], 7.83%; in [3], 30.6%; in assay [4], 0.83%; in assay [5], 6.33%; in assay [6], 14.5%. The inhibition worked out at 48% in [7]; 7.15% in assay [8]; 33.2% in [9]; 4.96% in assay [10]; 24.9% in [11]; 0.84% in assay [12]. Moreover, the inhibition is 7.25% in [13]; 2.28% in assay [14]; 4.38% in [15]; 5.09% in assay [16]; 5.58% in assay [17]; 30.8% in [18]. The inhibition amounted to 67.3% in assay [19] and 17.8% in [20].

In the case of `Cc1ccc2c(-c3ccnc(Nc4ccc5c(c4)OCCO5)n3)c(-c3ccc(C(F)(F)F)cc3)nn2n1`, the inhibition in assay [1] was -1.51%; in assay [2], 0.22%; in assay [3], -0.06%; in [4], 2.15%; in assay [5], 0.11%; in [6], 1.74%. Moreover, the inhibition in assay [7] was 0.1%; in assay [8], -0.69%; in assay [9] it was -0.6%; in assay [10], 2.74%; in [11], 1.35%; in [12], -1.42%. Moreover, the inhibition in [13] was -0.35%; in [14], 0.41%; in assay [15], -0.12%; in assay [16], 2.89%; in assay [17], 10.8%; in assay [18], 1.39%. Further, the values for the inhibition in assay [19] and in [20] were 2.56% and -1.05%, respectively.

As to `CCCN1CCCC(c2ccc(Nc3nc(Nc4cc(F)ccc4C(N)=O)c4cc[nH]c4n3)c(OC)c2)C1` (stereo not given), the inhibition was 44.9% in assay [1]; 26.9% in [2]; 72.8% in [3]; 7.83% in assay [4]; 36.1% in assay [5]; -4.38% in assay [6]. The inhibition in [7] was determined as 8.07%; in assay [8], 48.9%; in [9], 79.1%; in assay [10] it was 3.54%; in assay [11], 47.1%; in assay [12], 2.57%. Further, the inhibition in assay [13] was 7.08%; in assay [14], 2.17%; in assay [15], 3.54%; in [16], 8.62%; in [17], 17.3%; in assay [18], 11%. Also, the inhibition in assay [19] is 52.9%; in assay [20], 19.9%.

Consider `Cc1ccc(O)cc1Nc1ccnc2ccc(S(C)(=O)=O)cc12`, for which the inhibition is 6.06% in assay [1]; 3.19% in assay [2]; 3.36% in assay [3]; -1.1% in [4]; -1.84% in assay [5]; 8.75% in assay [6]. In addition, the inhibition stood at 9.21% in assay [7]; 8.1% in assay [8]; 15.1% in assay [9]; 12.2% in assay [10]; 13.2% in assay [11]; 2.11% in [12]. Moreover, the inhibition turned out to be 1.09% in assay [13]; 4.78% in [14]; 5.17% in assay [15]; 14.2% in assay [16]; 24.2% in assay [17]; 4.73% in [18]. In addition, the inhibition in assay [19] was determined as 7.33%; in assay [20], 2.7%.

As for `CC(C)c1ccc2c(c1)NC(=O)/C2=N/Nc1ccc(S(N)(=O)=O)cc1`, the inhibition in assay [1] is 0.01%; in [2] it was -0.56%; in [3] it was 0.81%; in [4], -0.87%; in assay [5] it was 0.54%; in assay [6] it was -7.82%. Moreover, the inhibition in [7] was 0.1%; in assay [8], 0.32%; in [9], 0.01%; in assay [10], -0.88%; in assay [11] it was -1.66%; in assay [12], -1.85%. The inhibition is -0.66% in assay [13]; -1.01% in assay [14]; -0.9% in [15]; -0.68% in [16]; -1.45% in assay [17]; -0.84% in assay [18]. The inhibition in [19] was 0.9%; in assay [20], -3.67%.

For `CCOc1nccc2c1nc(-c1nonc1N)n2CC`, the inhibition in assay [1] is 2.47%; in assay [2], 1.48%; in [3], 3.36%; in [4], -4.15%; in [5] it was -3.33%; in assay [6], 4.09%. The inhibition in [7] amounted to 5.94%; in assay [8] it was 2.06%; in [9] it was 3.78%; in assay [10], 3.66%; in assay [11] it was 3.18%; in assay [12], 0.43%. Moreover, the inhibition in assay [13] was determined as 1.18%; in [14], 2.38%; in [15] it was 2.83%; in assay [16] it was 3.14%; in [17], 2.96%; in assay [18] it was 2.58%. Besides, the inhibition in assay [19] was determined as 9.64%; in assay [20] it was 1.53%.
